Whole data set: some 33,000 sequences, median “E-score (-0.5 to 0.5)” near -0.011, cut for the highest 2% near 0.28. The sample holds the highest values, similar sequences and a random draw of the others, so the mix is not that of the screen.
Target: T1, Gcr1 (UniProt P07261)
T1 sequence: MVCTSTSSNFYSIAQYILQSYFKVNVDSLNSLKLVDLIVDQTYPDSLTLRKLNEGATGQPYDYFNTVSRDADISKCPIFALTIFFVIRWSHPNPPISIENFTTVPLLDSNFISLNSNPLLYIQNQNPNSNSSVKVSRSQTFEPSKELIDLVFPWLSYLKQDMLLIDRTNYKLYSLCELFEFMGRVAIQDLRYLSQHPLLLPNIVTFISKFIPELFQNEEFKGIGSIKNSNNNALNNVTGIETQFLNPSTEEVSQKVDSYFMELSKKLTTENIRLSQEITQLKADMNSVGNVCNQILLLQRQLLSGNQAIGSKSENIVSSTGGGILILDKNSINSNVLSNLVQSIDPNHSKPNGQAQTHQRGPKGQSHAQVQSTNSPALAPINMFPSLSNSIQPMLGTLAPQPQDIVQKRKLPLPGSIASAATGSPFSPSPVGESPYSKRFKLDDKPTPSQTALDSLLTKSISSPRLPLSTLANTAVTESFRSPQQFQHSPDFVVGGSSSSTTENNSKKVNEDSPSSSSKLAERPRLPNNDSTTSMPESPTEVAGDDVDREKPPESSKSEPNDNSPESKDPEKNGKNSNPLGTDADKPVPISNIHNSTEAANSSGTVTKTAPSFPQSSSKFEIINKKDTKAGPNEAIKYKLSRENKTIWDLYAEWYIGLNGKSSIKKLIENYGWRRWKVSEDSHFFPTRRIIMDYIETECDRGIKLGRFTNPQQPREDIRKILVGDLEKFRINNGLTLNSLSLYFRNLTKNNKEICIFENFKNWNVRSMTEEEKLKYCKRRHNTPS
Assay: PBM E-score (8-mer binding enrichment) (E-score (-0.5 to 0.5)); higher = stronger / more preferred TF binding
Conditions: protein concentration: 100 nM; construct: GST-full length
Procedure: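 Universal 'all 10-mer' protein binding microarrays (Agilent AMADID 015681) probed with GST-tagged S. cerevisiae TFs (full-length or DBD) made by in vitro transcription/translation (PURExpress), about 100-200 nM. Bound TF was detected with fluorescent anti-GST. Each ungapped 8-mer (which stands for itself and its reverse complement) is scored by the PBM enrichment score (E-score), a modified Wilcoxon-Mann-Whitney statistic from -0.5 to +0.5, computed with the Universal PBM Analysis Suite. Scale: above 0.35 generally sequence-specific binding.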

Sequence	PBM E-score
AATACTGG	0.369
ATGGATGC	0.389
ACGTAGCC	0.14
AACTTCGT	0.173
CTTCCTTA	0.153
GAGTCCAC	0.257
CCCTTCCG	-0.286
GGGCGCTA	0.32
AACCTGCA	-0.0327
CAGCATCC	0.447
AACAGACC	-0.179
CCCCTGAA	0.0139
ATACAGGA	0.308
AAGTGGTC	0.0307
GCACCATA	0.228
CGGTTGGA	0.0351
CTGGATAC	0.135
ACGCTAGA	-0.0413
ACATCCGA	-0.104
AAGAAAGG	-0.125
CGGAGCCA	0.282
AAGCGATC	-0.135
CATCCAAG	-0.0862
AAGATGCC	0.31
GTAAAGGA	0.149

Sequence	PBM E-score
CCTGCTCA	-0.0926
ATCCCATG	-0.0862
AGGCATCC	0.387
AAGAAGAT	0.338
CGGGCGTA	-0.097
CGGAGTCA	-0.00995
GGCGTCAA	-0.0289
CCAGAATC	0.245
ACCGTGGG	-0.00593
CGGATCCG	0.212
ATACGTAC	-0.00136
AGTCTTCG	-0.124
GTTCTCAA	-0.129
CTAGCATC	0.315
CACCATAC	0.0726
ATATGCAT	-0.0625
CGGGCACA	-0.0928
ACCACTAG	0.267
AAGACTCC	0.0934
AACGTCGC	-0.00983
AACAGGAT	0.318
TCCAAAGA	0.0425
ACAAGCTA	-0.0171
AGATGAGG	-0.0257
CGACGCCC	0.287

Sequence	PBM E-score
CTGGTTGA	-0.09
CATTCCAA	0.0418
CCAGCTTC	0.333
GAATGGCA	-0.0438
CGCCTGAA	0.143
GCGGCGCA	-0.064
CTGGAATA	0.259
CGCAACCG	0.24
GACCAGAA	0.131
CCAACCAA	0.0612
AAACCAAA	0.066
GAGATCCA	0.174
ACTGCTAA	-0.0287
ATAGGATG	0.333
AACCCTGT	-0.0296
AGTGGAAG	0.442
CTGCCGAA	-0.0682
GTAGGAAC	0.0386
AGAGCTGG	-0.143
CTGCTGCC	-0.0289
GCACTTCC	0.168
CGTTGCCA	0.0696
GCGCTTCA	-0.0425
AGGACGCC	0.453
CTCGGGCC	-0.107

Sequence	PBM E-score
AACTTCCA	0.349
ACCGCTTG	-0.0218
GATAACAC	-0.12
ACTAACCA	0.117
GTCAAAAA	0.144
TAACTGGA	0.225
TACCAGAA	0.34
CTTTTTGA	0.115
AGAAAACC	-0.0435
CCGAAGGC	-0.158
AACGCTCC	-0.276
CGATTCCA	0.178
GGATGCCA	0.454
CTTCCAAC	0.181
CCAGATTC	0.326
CCGCTCAG	0.0454
AATGGTGC	0.208
ACGAAACG	-0.14
CCATTTAC	0.0873
ATGCAAAC	0.115
ACAGTCCA	-0.304
AAAGCCAA	0.0021
TATGCCCA	-0.14
ACAGACAA	0.0204
GAGTGGAC	-0.0196

Sequence	PBM E-score
CAAGTCAA	-0.0468
CTAGCCAC	-0.154
AACTGGCA	0.0707
AATACTGT	0.0108
CCTGTAGA	0.283
CCTTCGTA	0.00994
GAAGCCGA	0.401
CCGGCAAC	0.318
AACAGGAG	-0.0445
GAAGCTAA	0.312
CATCCAAC	-0.0403
GCGGACTA	-0.12
GCCTCTAA	0.265
GGCGTCTA	0.342
CCACTTCC	0.305
ACGGATGC	0.183
AGTAACTC	-0.155
AGAAGCAC	0.126
ACTGGATA	0.108
TACAGGTA	0.0633
ACGAGCAC	-0.0665
ATCCACTG	0.0833
CCCCGTTC	-0.082
GCGCACCC	-0.0278
ATCTAGAT	0.0364

Sequence	PBM E-score
CGGATTCA	-0.0182
AGTTTTAT	0.112
AGCTGGCA	0.0163
ACTGCACC	0.014
GGGCTACC	0.302
ACGCGTCA	-0.171
AGGGAGCG	0.0432
AGGTTCCG	0.205
CGGCAACC	0.29
CCGGATGA	0.112
ACAAGCAT	0.15
ACAAAGAG	-0.078
ATGTTGTA	0.104
GTACCTAC	-0.0043
CGCTTCGA	-0.0778
AAGGCGGT	0.00689
CACGGCCG	-0.152
CGCACCCG	0.0194
GAACCCCA	0.344
AGCACACC	-0.188
TTCAGAAA	0.12
AATAAGAG	0.0844
AAACAGGC	-0.117
AACAATGT	0.0351
CGGGAACC	0.289

Sequence	PBM E-score
ATAGTAGC	0.286
GGGCACCC	0.321
ACCATCCT	0.0586
CGAAGCCG	0.285
AAGATTCC	0.271
AGGCTCCA	0.263
CGTGGTAG	-0.133
ACTCGTTC	-0.0676
ACCTCCAT	-0.24
CGGGATAC	0.304
CATTCGGA	0.00656
ATGATACG	0.107
AAGATATT	0.125
ACCACTAA	0.285
CGGCTACC	0.0369
GCGTCCTA	0.43
CAGGATGA	0.0175
CCGCACAC	-0.0537
ATTCCAAA	0.307
ACTAGTCG	0.065
AACCAGTG	-0.195
CGGAAGCC	0.451

— the supplement of paper PMC3334620
